From PubChem BioAssay AID1159580 (chemical genetic matrix, 2015)
About 2,000 (36%) of roughly 5,500 compounds were called active. Another 18% or so got no clear call; they are omitted. Rule as the data show it: active = normalized growth mostly below about 0.91 (no sharp cut-off); inconclusive = no clear call, values can overlap the other calls; inactive = mostly above about 0.92. The list shows a part of the results.

Test: chemical genetic growth profiling, strain panel (AID 1159580);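 also: tested at 20 µM; growth read once vehicle control cultures reached saturation at 30 °C; 1 = growth at the plate median or of vehicle wells; lower values mean less growth of the strain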
Settings: growth OD

Measured: normalized growth

Clc1ccc(Cl)cc1
inactive: S. cerevisiae deletion strains, locus YAL013W, strain DEP1, stronger effect = lower value 1.01 | S. cerevisiae deletion strains, locus YBR021W, strain FUR4, stronger effect = lower value 1.01 | S. cerevisiae deletion strains, locus YBR229C, strain ROT2, stronger effect = lower value 1.01 | S. cerevisiae deletion strains, locus YCL029C, strain bik1, stronger effect = lower value 0.994 | S. cerevisiae deletion strains, locus YDL035C, strain GPR1, stronger effect = lower value 1.02 | S. cerevisiae deletion strains, locus YDL074C, strain BRE1, stronger effect = lower value 1.04 | S. cerevisiae deletion strains, locus YDL101C, strain DUN1, stronger effect = lower value 1.02 | S. cerevisiae deletion strains, locus YDL134C, strain PPH21, stronger effect = lower value 1 | S. cerevisiae deletion strains, locus YDL185W, strain tfp1, stronger effect = lower value 0.968 | S. cerevisiae deletion strains, locus YDL192W, strain arf1, stronger effect = lower value 0.983 | S. cerevisiae deletion strains, locus YDR101C, strain arx1, stronger effect = lower value 0.986 | S. cerevisiae deletion strains, locus YDR150W, strain NUM1, stronger effect = lower value 1 | S. cerevisiae deletion strains, locus YDR162C, strain NBP2, stronger effect = lower value 1.01 | S. cerevisiae deletion strains, locus YDR318W, strain mcm21, stronger effect = lower value 0.99 | S. cerevisiae deletion strains, locus YDR388W, stronger effect = lower value 0.988 | S. cerevisiae deletion strains, locus YDR502C, strain sam2, stronger effect = lower value 0.993 | S. cerevisiae deletion strains, locus YEL061C, strain CIN8, stronger effect = lower value 1 | S. cerevisiae deletion strains, locus YER110C, stronger effect = lower value 0.979 | S. cerevisiae deletion strains, locus YER155C, strain BEM2, stronger effect = lower value 1.01 | S. cerevisiae deletion strains, locus YER167W, strain BCK2, stronger effect = lower value 1.01 | S. cerevisiae deletion strains, locus YGL078C, strain dbp3, stronger effect = lower value 0.974 | S. cerevisiae deletion strains, locus YGL086W, strain mad1, stronger effect = lower value 1 | S. cerevisiae deletion strains, locus YGL248W, strain PDE1, stronger effect = lower value 1.01 | S. cerevisiae deletion strains, locus YGR078C, strain PAC10, stronger effect = lower value 1.02 | S. cerevisiae deletion strains, locus YGR135W, strain pre9, stronger effect = lower value 0.99 | S. cerevisiae deletion strains, locus YGR229C, strain SMI1, stronger effect = lower value 1.02 | S. cerevisiae deletion strains, locus YGR252W, strain gcn5, stronger effect = lower value 0.964 | S. cerevisiae deletion strains, locus YHR030C, strain SLT2, stronger effect = lower value 1.01 | S. cerevisiae deletion strains, locus YHR079C, strain IRE1 (second series), stronger effect = lower value 0.989 | S. cerevisiae deletion strains, locus YHR094C, strain hxt1, stronger effect = lower value 0.987 | S. cerevisiae deletion strains, locus YHR129C, strain ARP1, stronger effect = lower value 1.01 | S. cerevisiae deletion strains, locus YHR200W, strain rpn10, stronger effect = lower value 0.988 | S. cerevisiae deletion strains, locus YIL066C, strain RNR3, stronger effect = lower value 1.02 | S. cerevisiae deletion strains, locus YIL073C, strain SPO22, stronger effect = lower value 1.01 | S. cerevisiae deletion strains, locus YIL125W, strain kgd1, stronger effect = lower value 0.972 | S. cerevisiae deletion strains, locus YIR030C, strain dcg1, stronger effect = lower value 0.987 | S. cerevisiae deletion strains, locus YJL095W, strain BCK1, stronger effect = lower value 1.02 | S. cerevisiae deletion strains, locus YJL134W, strain LCB3, stronger effect = lower value 1.01 | S. cerevisiae deletion strains, locus YJL168C, strain set2, stronger effect = lower value 0.983 | S. cerevisiae deletion strains, locus YJL187C, strain SWE1 (second series), stronger effect = lower value 1.01 | S. cerevisiae deletion strains, locus YJR043C, strain POL32, stronger effect = lower value 1 | S. cerevisiae deletion strains, locus YJR075W, strain HOC1, stronger effect = lower value 1.01 | S. cerevisiae deletion strains, locus YKL009W, strain mrt4, stronger effect = lower value 1 | S. cerevisiae deletion strains, locus YKL068W, stronger effect = lower value 0.984 | S. cerevisiae deletion strains, locus YKL085W, strain MDH1 (second series), stronger effect = lower value 0.982 | S. cerevisiae deletion strains, locus YKL085W, strain MDH1, stronger effect = lower value 0.982 | S. cerevisiae deletion strains, locus YKL190W, strain CNB1, stronger effect = lower value 1.02 | S. cerevisiae deletion strains, locus YKR001C, strain vps1, stronger effect = lower value 0.989 | S. cerevisiae deletion strains, locus YLR039C, strain RIC1, stronger effect = lower value 1.04 | S. cerevisiae deletion strains, locus YLR058C, strain SHM2, stronger effect = lower value 1.01 | S. cerevisiae deletion strains, locus YLR102C, strain apc9, stronger effect = lower value 0.993 | S. cerevisiae deletion strains, locus YLR262C, strain YPT6, stronger effect = lower value 1.04 | S. cerevisiae deletion strains, locus YLR268W, strain sec22, stronger effect = lower value 0.999 | S. cerevisiae deletion strains, locus YLR330W, strain CHS5, stronger effect = lower value 1 | S. cerevisiae deletion strains, locus YLR342W, strain FKS1 (second series), stronger effect = lower value 0.997 | S. cerevisiae deletion strains, locus YLR371W, strain rom2, stronger effect = lower value 0.981 | S. cerevisiae deletion strains, locus YLR418C, strain cdc73, stronger effect = lower value 0.974 | S. cerevisiae deletion strains, locus YML016C, strain PPZ1, stronger effect = lower value 1.01 | S. cerevisiae deletion strains, locus YML032C, strain rad52, stronger effect = lower value 0.986 | S. cerevisiae deletion strains, locus YML124C, strain tub3, stronger effect = lower value 0.987 | S. cerevisiae deletion strains, locus YMR078C, strain ctf18, stronger effect = lower value 0.99 | S. cerevisiae deletion strains, locus YMR223W, strain ubp8, stronger effect = lower value 0.984 | S. cerevisiae deletion strains, locus YMR263W, strain SAP30, stronger effect = lower value 1.01 | S. cerevisiae deletion strains, locus YMR307W, strain GAS1, stronger effect = lower value 1.03 | S. cerevisiae deletion strains, locus YNL067W, strain RPL9B, stronger effect = lower value 1.02 | S. cerevisiae deletion strains, locus YNL128W, strain TEP1, stronger effect = lower value 1.02 | S. cerevisiae deletion strains, locus YNL153C, strain GIM3, stronger effect = lower value 1.01 | S. cerevisiae deletion strains, locus YNL233W, strain BNI4, stronger effect = lower value 1.02 | S. cerevisiae deletion strains, locus YNL250W, strain rad50, stronger effect = lower value 0.963 | S. cerevisiae deletion strains, locus YNL271C, strain bni1, stronger effect = lower value 0.98 | S. cerevisiae deletion strains, locus YNL298W, strain CLA4, stronger effect = lower value 0.98 | S. cerevisiae deletion strains, locus YNL307C, strain MCK1, stronger effect = lower value 0.991 | S. cerevisiae deletion strains, locus YNL322C, strain KRE1, stronger effect = lower value 1.01 | S. cerevisiae deletion strains, locus YNR052C, strain pop2, stronger effect = lower value 0.981 | S. cerevisiae deletion strains, locus YOL006C, strain TOP1, stronger effect = lower value 1.05 | S. cerevisiae deletion strains, locus YOL012C, strain htz1 0.71 | S. cerevisiae deletion strains, locus YOL147C, strain pex11, stronger effect = lower value 0.992 | S. cerevisiae deletion strains, locus YOR061W, strain CKA2, stronger effect = lower value 1.01 | S. cerevisiae deletion strains, locus YOR069W, strain VPS5, stronger effect = lower value 1.01 | S. cerevisiae deletion strains, locus YOR136W, strain idh2, stronger effect = lower value 0.985 | S. cerevisiae deletion strains, locus YOR144C, strain elg1, stronger effect = lower value 0.994 | S. cerevisiae deletion strains, locus YOR184W, strain ser1, stronger effect = lower value 0.997 | S. cerevisiae deletion strains, locus YOR316C, strain cot1, stronger effect = lower value 0.989 | S. cerevisiae deletion strains, locus YPL055C, strain LGE1, stronger effect = lower value 1.02 | S. cerevisiae deletion strains, locus YPL241C, strain CIN2, stronger effect = lower value 1.01 | S. cerevisiae deletion strains, locus YPR119W, strain clb2, stronger effect = lower value 0.988 | S. cerevisiae deletion strains, locus YPR141C, strain kar3, stronger effect = lower value 0.975 | S. cerevisiae deletion strains, locus YPR163C, strain tif3, stronger effect = lower value 0.991 | S. cerevisiae deletion strains, locus YPR167C, strain met16, stronger effect = lower value 0.985 | S. cerevisiae deletion strains, strain wtn01, stronger effect = lower value 0.987 | S. cerevisiae strains, strain wild type, stronger effect = lower value 1.01
